HDAC3 inhib: HDAC3 deacetylase inhibitors, primary screen, biochemical, fluorescence, cell-free homogeneous | recombinant HDAC3, fluorogenic peptide/trypsin coupled | 320,000 tested, 0.15% active | Histone deacetylase 3 (Homo sapiens), O15379 | inhibition, % at 8.3 µM; in the data active = inhibition above about 26%, passing the limit was not always enough; inconclusive = no clear call, values can overlap the other calls
IDE cell activ: human IDE activators in live cells, primary screen, fluorescence polarization, HEK cells, FAbeta-B substrate; Insulin-degrading enzyme (Homo sapiens), P14735; FAbeta-B cleavage; 0% vehicle, 100% cell-free pure enzyme wells; activation, % at 5.96 µM; 340,000 tested, 0.073% active;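 active = activation above the mean of all tested compounds plus 3 SD, set per screening campaign, cut at about 17% in these data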
LANA-H2B inh: blockers of LANA interaction with H2A/H2B – biochemical, FP readout, HTS, primary screen. Protein LANA1 (Human herpesvirus 8 type P (isolate GK18)), Q9QR71. cell-free LANA-H2A/H2B peptide, fluorescence polarization. inhibition, % (concentration not given with the values). 320,000 tested, 0.6% active; in the data active = inhibition mostly above about 10%, no sharp cut-off; inactive = mostly below about 6.7%
IDE inh: human IDE inhibitors in live cells, primary screen, fluorescence polarization, HEK cells, FAbetaB substrate; Insulin-degrading enzyme (Homo sapiens), P14735; FAbetaB cleavage; inhibition, % at 5.59 µM; 320,000 tested, 0.41% active;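 active = percent inhibition above the average of all tested compounds plus 3 SD, set per screening campaign, cut at about 16% in these data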;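 note: IDE supplied by intact live HEK cells; FP after avidin binding of uncleaved biotin substrate so inhibition keeps polarization high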
A number is an active result; ! = repeats disagree. Sampled rows, rich in hits. Any-hit rate of the full collection: about 1.1%.

For C/C(=N/OCO/N=C(\C)c1ccc(F)cc1F)c1ccc(F)cc1F the results were HDAC3 inhib inactive, IDE cell activ inactive, LANA-H2B inh inactive and IDE inh inactive.
O=C(OCC#Cc1c(COC(=O)c2ccccc2)nnn1Cc1ccccc1)c1ccccc1 was read as HDAC3 inhib inactive, IDE cell activ inactive, LANA-H2B inh inactive and IDE inh inactive.
CCOC(=O)C1CCCN(c2nc3ccccc3nc2C(C#N)C(=O)OCC)C1 (stereo not drawn) was read as HDAC3 inhib inactive, IDE cell activ inactive, LANA-H2B inh inactive and IDE inh inactive.
`Oc1c(C=Nc2cccc3cccnc23)sc2ccccc12` gave HDAC3 inhib inactive, LANA-H2B inh inactive and IDE inh 49.
Screening Nc1cc(OC(=O)c2ccc(F)cc2)nn1S(=O)(=O)c1ccccc1 returned HDAC3 inhib 58.7, IDE cell activ inactive, LANA-H2B inh inactive and IDE inh inactive.
`CCOC(=O)c1nnn(-c2ccc([N+](=O)[O-])cc2[N+](=O)[O-])c1C` gave HDAC3 inhib inactive, IDE cell activ inactive, LANA-H2B inh inactive and IDE inh inactive.
For CCOC(=O)C1CCCN(c2nc3ccccc3nc2C(C#N)C(=O)OCCOC)C1 (stereo not drawn) the results were HDAC3 inhib inactive, IDE cell activ inactive, LANA-H2B inh 20 and IDE inh inactive.
Screening Cc1cc(C)c(S(=O)(=O)/N=C2/C=C(Sc3ncn[nH]3)C(=O)c3ccccc32)cc1C returned HDAC3 inhib 40, IDE cell activ inactive, LANA-H2B inh inactive and IDE inh inactive.
For COc1ccc(CN2C[C@H](Cc3ccccc3)[C@@H](CC(=O)Nc3ccccc3)C2=O)cc1 the results were HDAC3 inhib inactive, IDE cell activ inactive, LANA-H2B inh inactive and IDE inh inactive.
Screening COc1ccc(NC(=O)c2sc3nc(-c4cccnc4)ccc3c2N)cc1 returned HDAC3 inhib inactive, IDE cell activ inactive, LANA-H2B inh inactive and IDE inh inactive.
O=C1c2ccccc2C(=O)N1Cc1ccco1 was read as HDAC3 inhib inactive, IDE cell activ inactive, LANA-H2B inh inactive and IDE inh inactive.
For CCCc1cc(=O)[nH]c(SCC(=O)CSc2nc(CCC)cc(=O)[nH]2)n1 the results were HDAC3 inhib 45, IDE cell activ inactive, LANA-H2B inh inactive and IDE inh inactive.
For C=CCN1C(=O)c2ccc(C(=O)OCC(=O)N(CC)C3CCS(=O)(=O)C3)cc2C1=O (stereo not drawn) the results were HDAC3 inhib inactive, IDE cell activ 22, LANA-H2B inh inactive and IDE inh inactive.
COc1ccc(S(=O)(=O)n2nc(OCc3cccs3)cc2N)cc1 was read as HDAC3 inhib inactive, IDE cell activ inactive, LANA-H2B inh inactive and IDE inh inactive.
COC/C=C/C1=CC2=CC(=O)C(C)(OC(=O)c3cnc4ccccc4n3)C(=O)C2=CN1CCN1CCOCC1 (stereo not drawn) was read as HDAC3 inhib inactive, IDE cell activ inactive, LANA-H2B inh 18 and IDE inh inactive.
`COc1ccc(S(=O)(=O)n2nc(OC(=O)c3ccco3)cc2N)cc1` gave HDAC3 inhib 71.2, IDE cell activ inactive, LANA-H2B inh inactive and IDE inh inactive.
Screening CCOc1cc(/C=N/Nc2cc(C)nc(-n3nc(C)cc3C)n2)ccc1O returned HDAC3 inhib inactive, IDE cell activ 22, LANA-H2B inh inactive and IDE inh inactive.
Screening COC(=O)C(C)Sc1n[nH]c(=S)s1 (stereo not drawn) returned HDAC3 inhib 31, IDE cell activ inactive, LANA-H2B inh inactive and IDE inh inactive.
`O=C(COc1ccc(Cl)cc1)NCCNc1ccc([N+](=O)[O-])cc1` gave HDAC3 inhib inactive, IDE cell activ inactive, LANA-H2B inh inactive and IDE inh inactive.
`O=C(O)c1ccccc1C(=O)N1CCN(S(=O)(=O)c2cccc(C(F)(F)F)c2)CC1` gave HDAC3 inhib inactive, IDE cell activ inactive, LANA-H2B inh 43 and IDE inh inactive.
For Nc1cc(=O)[nH]c(SCC(=O)Nc2ccc(Oc3ccccc3)cc2)n1 the results were HDAC3 inhib inactive, IDE cell activ inactive, LANA-H2B inh 16 and IDE inh inactive.
`O=C(CCN1CCN(Cc2ccccc2)CC1)NNC(=O)Nc1cccc([N+](=O)[O-])c1` gave HDAC3 inhib inactive, IDE cell activ inactive and LANA-H2B inh 16.
For CCC1CCCCN1CCCNC(=O)c1ccc(N2CCCC2=O)cc1 (stereo not drawn) the results were HDAC3 inhib inactive, IDE cell activ inactive, LANA-H2B inh inactive and IDE inh inactive.
`O=C(NC1CC1)c1ccc(-n2cccc2)cc1` gave HDAC3 inhib inactive, IDE cell activ inactive, LANA-H2B inh 99.4 and IDE inh inactive.
Screening CN1CCN(C(=O)c2cc3c(C(F)(F)F)nn(C)c3s2)CC1 returned HDAC3 inhib inactive, IDE cell activ inactive, LANA-H2B inh 17 and IDE inh inactive.
`Nc1cc(=O)[nH]c(SCC(=O)Nc2cccc(Cl)c2)n1` gave HDAC3 inhib inactive, IDE cell activ inactive, LANA-H2B inh inactive and IDE inh inactive.
`COc1cccc(C(=O)n2c(SC)nc3cc4c(cc32)OCCO4)c1` gave HDAC3 inhib 92.0, IDE cell activ inactive, LANA-H2B inh inactive and IDE inh inactive.
CC(C)(C)c1cc(CN2CCCC(O)C2)c(O)c(C(C)(C)C)c1 (stereo not drawn) was read as HDAC3 inhib 36, IDE cell activ inactive, LANA-H2B inh inactive and IDE inh inactive.
`CCOc1ccc(C(=O)NC(=S)Nc2ccccn2)cc1[N+](=O)[O-]` gave HDAC3 inhib inactive, IDE cell activ inactive, LANA-H2B inh inactive and IDE inh inactive.
COc1cc(C2Nc3cccc4cccc(c34)N2)cc(OC)c1OC(C)=O was read as HDAC3 inhib inactive, IDE cell activ inactive, LANA-H2B inh inactive and IDE inh inactive.
Screening O=C(c1ccccc1SCc1ccccc1)N1CCOCC1 returned HDAC3 inhib inactive, IDE cell activ inactive, LANA-H2B inh inactive and IDE inh inactive.
Screening COC(=O)C(NC(=O)CSc1nc(N)cc(=O)[nH]1)c1ccccc1 (stereo not drawn) returned HDAC3 inhib inactive, IDE cell activ inactive, LANA-H2B inh inactive and IDE inh inactive.
For CN(C)C(=O)Oc1ccc[n+](C)c1 the results were HDAC3 inhib inactive, IDE cell activ inactive, LANA-H2B inh 74! and IDE inh inactive.
`CC(=O)c1cc(NC(=O)c2ccc([N+](=O)[O-])cc2)c(=O)oc1C` gave HDAC3 inhib inactive, IDE cell activ inactive, LANA-H2B inh inactive and IDE inh inactive.
`CCOc1ccc(C(=O)NC(=S)Nc2cc(C)ccn2)cc1[N+](=O)[O-]` gave HDAC3 inhib inactive, IDE cell activ inactive, LANA-H2B inh 98 and IDE inh inactive.
`CC(=O)c1sc(NS(=O)(=O)c2ccc(C)cc2)nc1-c1ccccc1` gave HDAC3 inhib inactive, IDE cell activ inactive, LANA-H2B inh inactive and IDE inh inactive.
